# Compounds with a hit are over-represented: about 5.1% of the library has one in this group of screens.
# PNC assembly inh – High Content Assay for Compounds that inhibit the Assembly of the Perinucleolar Compartment; PC3M PTB-GFP, PNC prevalence imaging, 16 h; hits give low values; activity change (PNC), negative = inhibition, % at 10 µM; hit rate 3.1% among 140,000; AID 2417, 2010;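 active = readout at or below -70, meaning at least 70% loss of cells showing the perinucleolar compartment, a nuclear body marking cancer cells; inconclusive = readout between -30 and a set limit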;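 also: plate controls were DMSO wells for no effect and camptothecin positive control wells for full effect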
#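 Read-out is percentage of cells bearing a perinucleolar compartment, from automated 20x imaging of fixed, Hoechst-stained PC3M PTB-GFP cells. Cells were seeded 4 h, then exposed 16 h to compound (23 nl of library stock) in duplicate plates.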
# KDM4E inh – qHTS Assay for Inhibitors of Human Jumonji Domain Containing 2E (JMJD2E); Lysine-specific demethylase 4E (Homo sapiens), B2RXH2; hit rate 1.6% among 230,000; JMJD2E catalytic domain, FDH-coupled NADH fluorescence (FDH is formaldehyde dehydrogenase); Potency, µM (top dose mostly 57.1 µM), inactives show at the highest dose activity change, negative = inhibition, actives largely listed as inhibitors; active = well fitted inhibition curve with a large enough effect, not every such curve was filed as active; inconclusive = small, poorly fitted or top-dose-only effect, or another doubt; inactive = no such curve, though single readings can be large or run the other way;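 also: potency is read from the fitted curve at half-maximal effect; 0% = wells with enzyme and -100% = buffer wells without enzyme; nearly all actives have a fitted effect of over 50% in size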
# Target sequence (B2RXH2 1-337 limits assumed): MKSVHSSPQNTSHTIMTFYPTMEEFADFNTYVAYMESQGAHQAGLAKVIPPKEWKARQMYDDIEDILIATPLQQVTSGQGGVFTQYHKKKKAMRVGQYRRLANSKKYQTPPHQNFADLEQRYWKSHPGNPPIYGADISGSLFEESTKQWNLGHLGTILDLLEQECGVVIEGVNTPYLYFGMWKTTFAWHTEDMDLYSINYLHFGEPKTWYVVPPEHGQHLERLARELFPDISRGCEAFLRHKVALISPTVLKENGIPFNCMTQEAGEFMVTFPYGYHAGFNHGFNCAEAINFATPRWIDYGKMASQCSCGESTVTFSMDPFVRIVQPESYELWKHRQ
# Tau fibril ThT – qHTS for Inhibitors of Tau Fibril Formation, Thioflavin T Binding | recombinant tau K18 P301L, heparin-induced fibrillization, ThT fluorescence | hit rate 2.1% among 270,000 | Microtubule-associated protein tau (Homo sapiens), P10636 | Potency, µM (titrated, usually from 57.4 µM), for inactives: top-dose activity, negative = inhibition, actives largely listed as inhibitors; also: potency is read from the fitted curve at half-maximal effect; nearly all actives have a fitted effect of over 55% in size
#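 Heparin-induced fibrillization of the P301L-mutant K18 repeat-domain fragment of human tau was followed by ThT binding in quantitative high-throughput format.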
# NPSR antag – qHTS Assay for Antagonists of the Neuropeptide S Receptor: cAMP Signal Transduction | CHO-NPSR cells, cAMP TR-FRET, antagonist mode | hit rate 1% among 220,000 | Potency, µM (top dose mostly 38.3 µM), for inactives: at the top dose activity change, negative = inhibition, hits mostly inhibitors | AID 1461, 2008; also: potency is read from the fitted curve at half-maximal effect; nearly all actives have a fitted effect of over 50% in size
# Target sequence (Q6W5P4 whole entry, looked up): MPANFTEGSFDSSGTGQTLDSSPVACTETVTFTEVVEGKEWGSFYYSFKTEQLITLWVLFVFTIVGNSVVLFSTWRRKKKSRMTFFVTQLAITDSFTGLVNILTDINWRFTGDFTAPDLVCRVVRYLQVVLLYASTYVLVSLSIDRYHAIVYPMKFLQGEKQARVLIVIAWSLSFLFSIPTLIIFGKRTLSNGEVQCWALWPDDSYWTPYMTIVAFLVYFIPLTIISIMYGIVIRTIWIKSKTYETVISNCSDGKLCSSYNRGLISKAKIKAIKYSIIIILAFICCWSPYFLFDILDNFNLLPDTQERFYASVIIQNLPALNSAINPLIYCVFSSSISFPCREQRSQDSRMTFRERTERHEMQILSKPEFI
# Tau FP inhib – qHTS for Inhibitors of Tau Fibril Formation, Fluorescence Polarization. Microtubule-associated protein tau (Homo sapiens), P10636. K18 P301L tau heparin fibrillization, Alexa594 FP, 6 h. Potency, µM (series often up to 57.7 µM), for inactives: at the top dose activity, negative = inhibition, usual class: inhibitors. hit rate 0.39% among 280,000. AID 1468, 2008; also: potency is read from the fitted curve at half-maximal effect; nearly all actives have a fitted effect of over 55% in size
#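 Read-out: fluorescence polarization of Alexa 594-labeled tau (0.24 uM), 555 nm excitation, 632 nm emission. Mixtures held 15 uM unlabeled K18 P301L, compound and 20 uM heparin, pH 7 acetate buffer, incubated 6 hr at 37 C.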
# Tau fluor counter – Counterscreen qHTS for Inhibitors of Tau Fibril Formation, Fluorescence Polarization. tau K18 P301L Alexa594 fluorescence, heparin fibrillization. Potency, µM (titrated, usually from 57.7 µM), without a hit: at the highest dose activity change, negative = decrease. hit rate 0.93% among 280,000. AID 1463, 2008; also: potency is read from the fitted curve at half-maximal effect; nearly all actives have a fitted effect of over 55% in size
#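 Human tau K18 P301L (15 uM unlabeled, 0.24 uM Alexa 594-labeled) in 100 mM sodium acetate pH 7 with 20 uM heparin, 6 hr at 37 C. ThT 30 uM added, 1 hr ambient; Alexa 594 FP and total fluorescence read at 555/632 nm.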
# Starred values were filed as active, the others as inactive; ? = inconclusive; · = no result given; [ ] = remark or other dose. Unless noted, calls follow the shape of the dose curve; as a rule, active = well fitted curve in the direction sought with a large enough effect; inconclusive = small, poorly fitted or top-dose-only effect, or another doubt; inactive = no such curve, though single readings can be large; an effect the other way counts as inactive or inconclusive. Unless noted, % is scaled to controls: 0 for no effect and ±100 for the full control effect.
SMILES,PNC assembly inh,KDM4E inh,Tau fibril ThT,NPSR antag,Tau FP inhib,Tau fluor counter
CCCN1Cc2cccc(C(=O)Nc3ccc4c(c3)OCO4)c2C1=O,11,9%,?,?,15%,?
O=C(/C=C1\C(=O)Nc2ccccc21)/C=C1\C(=O)Nc2ccccc21,·,?,28µM*,?,?,-25%
CC(=O)Nc1c(O)[nH]c2ccccc12,-98*,3%,-5%,17%[46.1 µM],-2%,-5%
CC(=O)Nc1ccc(/C=C(\C#N)C(=O)NCc2ccccc2)cc1,49,-6%,-5%,-17%,4%,-5%
CCCCNc1nc(Oc2ccc(OCCC)nn2)nc(N(C)C)n1,·,·,-3%,·,-1%,-8%
COc1ccccc1OCc1ccc(C(=O)NN)cc1,-1,61%,?,-5%[46.1 µM],-5%,-5%
COc1ccc(NC(=O)Cn2c(SCc3cccc(Cl)c3)nc3ccncc32)c(OC)c1OC,·,·,?,·,-6%,14µM*[quencher]
COc1ccc(Cl)cc1NC(=O)c1cc(S(=O)(=O)N2CCc3ccccc32)cn1C,·,·,-12%,·,4%,-10%
O=C1C(Cl)=C(N2CCOCC2)C(=O)N1c1ccccc1Cl,28,3%,14µM*,-11%[46.1 µM],20µM*,?
CC(C)CC(=O)Nc1nnc(S(=O)(=O)N2CCCCCC2)s1,·,·,2.8µM*,·,-2%,-3%
Cc1ccc(C)c(N2CCN(C(=O)Cn3cnc4nc5c(cc4c3=O)CCCC5)CC2)c1,·,·,-12%,·,6%,-1%
CN1CCC/C1=C1/C(=O)N(c2ccccc2)N=C1NC(=O)Nc1cccc(Cl)c1,·,-7%,8.9µM*,-17%,?,?
CCN1C(=C2C(=O)c3ccccc3C2=O)C=Cc2ccccc21,-10,-2%,?,-8%[46.1 µM],-9%,-17%
O=C(NC(=S)NCCSc1ccccc1)c1cccnc1,-95*,4%,-6%,9%,-6%,-13%
COc1ccc(NC(=O)C(Cc2ccccc2)NS(=O)(=O)c2ccc3c(c2)CCC(=O)N3)c(OC)c1 (stereo unspecified),·,·,0%,·,-17%,-12%
CC1(C(=O)NCc2ccccn2)C=CCN1C(=O)c1ccccc1 (stereo unspecified),-119*,3%,-12%,15%,-13%,-11%
C=CCn1c(O)c(N=NC(=S)Nc2cccc(C)c2)c2ccccc21,-5,1%,-1%,-12%,5%,-9%
CNC(=O)C1(C)C=CCN1C(=O)c1ccccc1 (stereo unspecified),27,1%,-7%,18%,-9%,-10%
O=C1C=C(O)c2cccc(O)c2C1=O,·,7.9µM*,?,-11%,-5%,-14%
CN(C)c1ccc(CNc2ccc3c(c2)ncn3C)cc1,36,-25%,?,-13%[46.1 µM],0%,16µM*[quencher]
N#CCCn1cc(/C=N/NC(=O)c2ccncc2)c(-c2ccccc2)n1,-84*,1%,-16%,-17%[46.1 µM],-10%,-6%
CCN1C(=O)CS/C1=N\S(=O)(=O)c1ccc(Cl)cc1,·,-3%,-3%,2%,-2%,-6%
COc1ccc(CNC(=O)CN2N=C(c3ccccc3)CCC2=O)c(OC)c1,·,·,-7%,·,-1%,-16%
COC(=O)C1=C(C)NC(C)=C(C(=O)OC)C1c1ccc2ccccc2n1,19,-26%,-11%,2%[46.1 µM],-2%,-12%
CN=c1scc(-c2cccs2)n1/N=C/c1ccccc1O,-17,-1%,11%,-44%,-8%,-3%
SMILES,PNC assembly inh,KDM4E inh,Tau fibril ThT,NPSR antag,Tau FP inhib,Tau fluor counter
O=C(O)c1ccccc1N/N=C/c1c(Sc2nnnn2-c2ccccc2)nc2ccccn2c1=O,·,-4%,7.9µM*,28%,-8%,?
Cc1sc(NC(=O)c2cccs2)c(C(=O)OC(C)C)c1C,-100*,?,-4%,2%[46.1 µM],-11%,-4%
Cc1cccc(N(C)S(=O)(=O)c2cc3[nH]c(=O)c(=O)[nH]c3cc2C)c1,·,·,1%,·,2%,-6%
CC(C)CCNC(=O)CN1C(=O)COc2ccc(S(=O)(=O)N3CCOCC3)cc21,·,·,6%,·,0%,4%
Cc1ccc(C)c(-c2[nH]c3c(c2-c2c(-n4cccc4)n(C)c(=O)[nH]c2=O)c(=O)[nH]c(=O)n3C)c1,·,·,5%,·,7%,6%
CCc1ccc(NS(=O)(=O)c2ccc3oc(=O)c4ncn(CC)c4c3c2)cc1,·,·,-8%,·,-8%,-20%
CSc1cccc(NS(=O)(=O)c2cccc3nsnc23)c1,11,3%,-12%,-9%[46.1 µM],5%,-12%
COc1cc(/C=N/Nc2nc3ccccc3o2)cc(OC)c1O,-15,?,14µM*,-7%[46.1 µM],8%,?
COc1cc(/C=C2\C(=O)NN(c3ccccc3)C2=O)cc([N+](=O)[O-])c1O,·,-15%,11µM*,-50%,-6%,-30%
CC1=C(C(=O)Nc2ccccc2)C(c2ccco2)C(C#N)=C(SCC(=O)Nc2cccc(C)c2C)N1 (stereo unspecified),-82*,?,-8%,?,?,-20%
CC1(C)N([O-])c2cc([N+](=O)[O-])ccc2[N+]1=O,·,-27%,2µM*,2%[7.67 µM],8.9µM*,?
CC(C)(C)c1ccc(C(=O)CC(=O)c2cc(Cl)ccc2O)cc1,30,-17%,-17%,-22%[46.1 µM],-5%,-14%
CCCCCCN1C(=O)C(O)=C(C(C)=O)C1c1ccccc1[N+](=O)[O-] (stereo unspecified),·,-3%,-2%,-6%,-3%,-4%
CCc1cc(SC#N)ccc1N,·,4%,13µM*,1%,?,-18%
Cc1ccc(S(=O)(=O)c2nc(S(C)(=O)=O)sc2N(C)Cc2ccccc2)cc1,·,·,-6%,·,-10%,-22%

# Screens deposited in PubChem by National Center for Advancing Translational Sciences (NCATS).
